Assay outcomes as filed in PubChem.
Hits are enriched below; roughly 1.6% of the tested compounds scored in any of these assays.
PolyA inhibitor = polyadenylation inhibitors in yeast reporter cells, primary screen, luminescence, S. cerevisiae | S. cerevisiae SKY197-pL101 polyadenylation reporter, beta-gal luminescence; efflux-impaired pdr1/pdr3 knockout yeast; score 100 = 6 SD above DMSO | activity score, % at 12 µM | 300,000 tested, 0.02% active;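 active means lowest replicate activity score at least 50, where 100 means six control SD above control mean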;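 further: yeast exposed to compound for 9 h at 30 °C; higher score means more reporter readthrough which indicates perturbed polyadenylation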
MOR-DOR ag-1 = agonists of OPRM1-OPRD1 heterodimerization, primary screen, cell-based, luminescence. Mu-type opioid receptor (Homo sapiens) + Delta-type opioid receptor (Homo sapiens), …. cells. activation, % at 9.3 µM. 340,000 tested, 0.3% active;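 further: 0% = vehicle-treated cells and 100% = reference agonist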
HTR5A ag ctr = HTR5A agonists in luminescence cell assay, primary screen, counter-screen for OPRM1-OPRD1 heterodimer agonist project, full-deck HTS | AID 504692, 2011 | 5-hydroxytryptamine receptor 5A (Homo sapiens), P47898 | activation, % at 9.3 µM | cell-based | 340,000 tested, 0.61% active; in the data active means activation mostly above about 9.5%, no sharp cut-off; inactive means mostly below about 7.6%;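 further: 0% = cells with vehicle only and 100% = reference agonist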
NALP1 yeast inh = NALP1 inflammasome inhibitors in reconstituted yeast, colorimetric, S. cerevisiae, triplicate retest. S. cerevisiae NALP1/ASC/caspase-1 growth, X-gal OD620, 72 h. 280,000 tested, 0.61% active. inhibition, % at 10 µM; in the data active means inhibition mostly above about 24%, no sharp cut-off; inactive means mostly below about 32%
MOR-DOR inv ag = inverse agonists of MOR-DOR heterodimerization, primary screen, cell-based, luminescence; Mu-type opioid receptor (Homo sapiens) + Delta-type opioid receptor (Homo sapiens), …; cell-based MOR-DOR heterodimer luminescence, inverse agonism; inhibition, % at 9.3 µM; 340,000 tested, 0.21% active; AID 504357, 2011; in the data active means inhibition above about 22%, passing the limit was not always enough;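 further: 0% = cells with DMSO and 100% = wells without cells with DMSO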
HTR5A inv ag = HTR5A inverse agonists in luminescence cell assay, primary screen, counter-screen for OPRM1-OPRD1 heterodimer inverse agonist project, full-deck HTS; 340,000 tested, 0.083% active; HTR5A cell line, inverse agonism; inhibition, % at 9.3 µM; in the data active means inhibition mostly above about 23%, no sharp cut-off; inactive means mostly below about 18%;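 further: 0% = cells with DMSO and 100% = no-cell wells with DMSO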
MOR-DOR ag-2 = OPRM1-OPRD1 heterodimerization promoters, counter-screen for HTR5A agonist project, cell-based, luminescence; 800 tested, 13% active; shares compounds with HTR5A ag ctr; U2OS counter-screen cells, complementation luminescence, 3 h; activation, % at 9.3 µM
HTR5A ag confirm = HTR5A agonists, retest of hits, confirmation, cell-based, luminescence; activation, % at 9.3 µM; 800 tested, 17% active; shares compounds with HTR5A ag ctr; HTR5A agonist cell assay; in the data active means activation above about 17%;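 further: 0% = cells with vehicle only and 100% = full reference agonist response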
* = called active by the depositor; . = not tested or not shown. Unless noted, no stated cut-off is given here; in the data, active means activation above about 18%; inactive means the rest.

SMILES | PolyA inhibitor | MOR-DOR ag-1 | HTR5A ag ctr | NALP1 yeast inh | MOR-DOR inv ag | HTR5A inv ag | MOR-DOR ag-2 | HTR5A ag confirm
CCOc1ccc(NC(=O)NCCN2CCN(c3ccccc3F)CC2)cc1 | -16 | -2 | 1 | 6 | 9 | -3 | . | .
CN(C)c1ncnc2c1C(c1ccccc1)C(C)(C)O2 (stereo unspecified) | . | -3 | -1 | . | 17 | 3 | . | .
O=C(NCc1ccccc1)c1onc(CSc2ccc(F)c(F)c2)c1C(=O)NCc1ccccc1 | 16 | 0 | 3 | . | 1 | -6 | . | .
CN(Cc1ccccc1)C(=O)Cn1c(=O)c2cccn2c2cccnc21 | -13 | -1 | 0 | 6 | 5 | -10 | . | .
CC(=O)NC1C(=O)N=C(SCC(=O)Nc2c(C)cccc2C)NC1=O (stereo unspecified) | -10 | -3 | -2 | 9 | 15 | 5 | . | .
O=C(Nc1cccnc1)c1cc2c(s1)-c1ccccc1OC2 | -8 | 2 | -2 | 29 | -13 | -4 | . | .
Nc1cccc2c1C(=O)N(CCOc1ccccc1F)C2=O | -5 | -1 | -4 | 21 | 7 | 10 | . | .
COc1ccc2oc(=O)c(C(=O)N3CCc4ccccc43)cc2c1 | -12 | -1 | 15* | 15 | 4 | -6 | 3 | 6
COc1cccc(CN(C)C(=O)c2ccccc2SCC(=O)N2CCCC2)c1 | 8 | -4 | -2 | . | 19 | 4 | . | .
CC(=O)c1nn(-c2ccc(C(F)(F)F)cc2)c(=O)[nH]c1=O | 6 | -3 | 0 | 24 | 15 | 1 | . | .
C/C(=N\NC(=O)c1ccccc1O)c1ccc(Br)s1 | 3 | -4 | 15* | 1 | 20 | -54 | 0 | 28*
COc1ccc(C2c3[nH]c4ccccc4c3C[C@H]3C(=O)N(c4ccccc4C(=O)N4CCC[C@H]4C(=O)O)C(=O)N23)cc1 (stereo partly specified) | 5 | -1 | 1 | 11 | 3 | -10 | . | .
NC(=O)C1CCN(Cc2nc(-c3ccccc3)no2)CC1 | 6 | -2 | 17* | -11 | 8 | -47 | 0 | -1
O=C(O)/C=C/C(=O)Nc1ccc(C2(c3ccc(NC(=O)/C=C/C(=O)O)cc3)c3ccccc3-c3ccccc32)cc1 | 3 | 2 | 26* | 2 | -10 | -100 | 4 | -1
CC(=O)Nc1ccc(C2(c3ccc(NC(C)=O)cc3)C(=O)Nc3ccccc32)cc1 | -2 | 6 | 0 | 8 | -32 | -17 | . | .
CC(=O)N=c1sccn1CC(O)c1ccc(Br)cc1 (stereo unspecified) | 7 | -1 | -1 | 25 | 6 | -11 | . | .
CC(C)(C)NC(=O)NC(=O)COC(=O)COc1ccc2c(c1)CCC2 | 1 | 6 | 20* | -4 | -36 | -54 | 10 | 4
Cc1ccc2c(c1)Oc1ccc(NC(=O)CCl)cc1C(=O)N2 | -4 | -3 | 15* | 12 | 14 | -18 | 2 | 4
O=c1[nH]c2ccccc2cc1-c1nnn(-c2ccc(Cl)c(Cl)c2)n1 | -6 | -4 | 18* | . | 21 | -61 | 2 | -3
CCOc1cccc(N2CCN(CCNC(=O)Nc3ccc(C)cc3)CC2)c1C | 9 | 2 | 15* | 19 | -8 | -52 | 6 | 20*
CCCc1cc(=O)n2nc(N3CCC(C(=O)Nc4cccc(C(C)=O)c4)CC3)sc2n1 | 0 | -2 | 17* | -2 | 11 | 8 | 18 | 0
CCOC(=O)c1cnc2cc(F)c(F)cc2c1N1CCN(C)CC1 | 0 | -2 | 1 | 12 | 12 | -3 | . | .
